In the library only some 4.1% were active in any assay of this set; here they are far more common.
hgDAF12 agonist: activates the H. glycines DAF-12 receptor ligand-binding domain. activation, % at 6.8 µM. HEK293 GAL4-hgDAF12 UAS-luciferase reporter, agonist luminescence; normalized to butyrate control. 370,000 tested, 1.8% active;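 active = activation above a cutoff set at the mean of all screened compounds plus 3 SD, cut at about 10% in these data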;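 also: 0% = DMSO wells and 100% = sodium butyrate wells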
DAX1 inh-1: inhibits human nuclear receptor DAX1 | P51843 | HEK293 Gal4-DAX1 luciferase reporter, luminescence | inhibition, % at 6.75 µM | 340,000 tested, 0.99% active | AID 504766;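 active = inhibition above the mean over all tested compounds plus 3 SD, cut at about 4.2% in these data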;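 also: 0% = DAX1-transfected cells with DMSO and 100% = empty-vector control cells with DMSO; inhibition shows as a rise in luminescence from relieved DAX1 repression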
Target sequence (P51843 207-470 limits assumed): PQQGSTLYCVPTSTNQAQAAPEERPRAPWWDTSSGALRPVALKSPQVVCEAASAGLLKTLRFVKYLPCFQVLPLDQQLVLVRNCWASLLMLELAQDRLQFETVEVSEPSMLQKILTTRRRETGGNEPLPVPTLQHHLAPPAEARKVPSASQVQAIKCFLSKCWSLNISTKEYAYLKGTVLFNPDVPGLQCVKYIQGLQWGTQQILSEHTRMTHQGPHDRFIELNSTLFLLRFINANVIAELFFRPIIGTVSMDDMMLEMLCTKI
hcDAF-12 act: H. contortus DAF-12 activation, primary screen; HEK293 hcDAF-12 lit1-tk-luc reporter, luminescence; 0% DMSO, 100% Δ7-dafachronic acid; activation, % at 6.8 µM; 370,000 tested, 1.4% active;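 active = activation above the mean of all tested compounds plus 3 SD, cut at about 5.5% in these data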;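 also: 100% = response to 3 µM Δ7-dafachronic acid high control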
ssDAF-12 act: S. stercoralis DAF-12 activation, primary screen; HEK293 ssDAF-12/GRIP1 lit1-tk-luc reporter, luminescence; % of 3 µM dafachronic acid response; activation, % at 6.8 µM; 370,000 tested, 1% active;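 active = activation above the mean over all tested compounds plus 3 SD, cut at about 0.9% in these data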;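 also: 0% = DMSO-only wells and 100% = 3 µM delta7-dafachronic acid wells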
DAX1 inh-2: blocks DAX1 repression of SF-1 activated StAR promoter; inhibition, % at 6.8 µM; HEK293T StAR-luciferase reporter, SF-1/DAX-1 repression relief; 370,000 tested, 1.1% active;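 active = inhibition above the mean over all tested compounds plus 3 SD, cut at about 3.6% in these data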;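 also: 0% = DAX-1 cells with DMSO and 100% = cells lacking DAX-1 with DMSO; higher inhibition means more luminescence from relief of DAX-1 repression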
DAX1 conf: NR0B1 (human) inhibition, confirmation; inhibition, % at 6.8 µM; 2,400 tested, 87% active; shares compounds with DAX1 inh-2; HEK293T StAR-promoter luciferase reporter, SF-1/DAX-1 repression;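 active = inhibition above the average of every tested compound plus 3 SD, cut at about 3.8% in these data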;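 also: 0% = DAX-1 cells with DMSO and 100% = no DAX-1 control cells with DMSO; active compounds raise luminescence by relieving repression of the StAR reporter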
SF1 AF2mut Luc: counter-screen for DAX1 inhibitors: nonselective inhibitors with SF-1 AF2 mutant; shares compounds with DAX1 inh-2; HEK293 StAR-luciferase, luminescence; inhibition, % at 6.8 µM; 2,400 tested, 78% active;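 active = inhibition above the mean of all tested compounds plus 3 SD, cut at about 3% in these data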;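 also: 0% = DAX-1 transfected cells with DMSO and 100% = cells without DAX-1 with DMSO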
* marks the source's active call; other numbers are inactive results.

`O=C(O)c1ccccc1NN=Cc1ccccc1` gave hgDAF12 agonist 9.9, DAX1 inh-1 4.5*, hcDAF-12 act 3.4, ssDAF-12 act 0.0, DAX1 inh-2 5.6*, DAX1 conf 9.3* and SF1 AF2mut Luc 5.9*.
O=C(N/N=C/C(Br)=C\c1ccccc1)c1n[nH]c2c1CCC2 was read as hgDAF12 agonist 0.9, DAX1 inh-1 -0.8, hcDAF-12 act 4.6, ssDAF-12 act 1.9*, DAX1 inh-2 4.7*, DAX1 conf 20.9* and SF1 AF2mut Luc -3.5.
Cc1ccc(NC(=O)CSc2ccc(S(=O)(=O)N3CCCC3)cn2)cc1F was read as hgDAF12 agonist -2.3, DAX1 inh-1 0.5, hcDAF-12 act -1.2, ssDAF-12 act -0.8, DAX1 inh-2 5.9*, DAX1 conf -4.5 and SF1 AF2mut Luc 0.1.
COc1ccc2oc(=O)c(-c3nc4ccccc4o3)cc2c1 was read as hgDAF12 agonist 3.0, DAX1 inh-1 1.6, hcDAF-12 act -0.1, ssDAF-12 act -0.2 and DAX1 inh-2 0.2.
Screening CC(C)C1Oc2ccccc2C(=O)N(CC(=O)c2ccc3c(c2)OCCO3)C1=O (configuration not stated) returned hgDAF12 agonist 3.5, DAX1 inh-1 3.6, hcDAF-12 act 3.4, ssDAF-12 act -0.4, DAX1 inh-2 7.6*, DAX1 conf 13.6* and SF1 AF2mut Luc 8.8*.
N/C(=N\OC(=O)c1ccccc1)c1ccn[nH]1 was read as hgDAF12 agonist 9.9, DAX1 inh-1 0.6, hcDAF-12 act 4.5, ssDAF-12 act 0.7, DAX1 inh-2 11.7*, DAX1 conf 8.2* and SF1 AF2mut Luc 4.9*.
`COc1ccc(C2=Nc3ccccc3N(C(=O)c3cccnc3)C2C(=O)NC2CCCC2)cc1` (configuration not stated) gave hgDAF12 agonist 6.1, hcDAF-12 act -0.6, ssDAF-12 act -0.2 and DAX1 inh-2 1.0.
For Cc1cc(C(=O)COC(=O)c2ccc(N)c([N+](=O)[O-])c2)c(C)n1Cc1ccc2c(c1)OCO2 the results were hgDAF12 agonist -1.1, DAX1 inh-1 0.2, hcDAF-12 act 1.2, ssDAF-12 act -1.5 and DAX1 inh-2 0.1.
For CC(O)(c1cccnc1)c1nc(-c2ccc3ccccc3c2)cs1 (configuration not stated) the results were hgDAF12 agonist 2.4, hcDAF-12 act -1.9, ssDAF-12 act -1.3 and DAX1 inh-2 -2.9.
Cc1coc(C)c1C(=O)Nc1ccc2ccccc2c1 was read as hgDAF12 agonist 8.3, DAX1 inh-1 1.1, hcDAF-12 act 3.0, ssDAF-12 act 0.9*, DAX1 inh-2 7.4*, DAX1 conf 6.0* and SF1 AF2mut Luc 3.8*.
`COc1ccc(CN2C/C(=C/c3ccc(C)cc3)N3C(=O)C[C@@H](c4ccccc4)N=C23)c(OC)c1` gave hgDAF12 agonist 1.7, hcDAF-12 act -1.4, ssDAF-12 act -1.2 and DAX1 inh-2 -1.3.
`Cc1cc(C)cc(C(=O)Nc2ccc(N3CCCC3)cc2)c1` gave hgDAF12 agonist 12.4*, DAX1 inh-1 1.4, hcDAF-12 act 3.0, ssDAF-12 act 0.0, DAX1 inh-2 4.5*, DAX1 conf 12.5* and SF1 AF2mut Luc 5.8*.
`CN(C(=O)c1cc(COc2c(F)cccc2F)on1)C1CCOC1` (configuration not stated) gave hgDAF12 agonist 5.2, DAX1 inh-1 0.8, hcDAF-12 act 2.9, ssDAF-12 act -1.1, DAX1 inh-2 5.1*, DAX1 conf -0.8 and SF1 AF2mut Luc 1.8.
O=C(Nc1ccc(Br)cc1)OC1CC2CC1[C@H]1CCCCN1[C@H]2Cc1ccccc1 (some centres not stated) was read as hgDAF12 agonist 2.0, hcDAF-12 act 0.0, ssDAF-12 act -0.7 and DAX1 inh-2 -0.5.
COc1ccc2c(c1)N=C(c1[nH]c3ccccc3c1CCN1C(=O)c3ccccc3C1=O)[C@]2(O)CCN1C(=O)c2ccccc2C1=O was read as hgDAF12 agonist -4.4, hcDAF-12 act -1.3 and ssDAF-12 act -1.6.
For Fc1cccc(CNC2CCC23CCC(c2ccccc2)CC3)c1 (configuration not stated) the results were hgDAF12 agonist -0.9, hcDAF-12 act 0.3 and ssDAF-12 act -1.6.
Screening O=C(Nc1ccc2oc(-c3ccccc3Cl)nc2c1)c1ncn[nH]1 returned hgDAF12 agonist 9.9, DAX1 inh-1 2.8, hcDAF-12 act 5.8*, ssDAF-12 act 0.3, DAX1 inh-2 6.7*, DAX1 conf 13.8* and SF1 AF2mut Luc 7.9*.
`ClCCn1cnc2c(SCc3ccccc3Cl)ncnc21` gave hgDAF12 agonist -1.9, DAX1 inh-1 -3.6, hcDAF-12 act -1.3, ssDAF-12 act -0.8 and DAX1 inh-2 -3.2.
Cc1cccc(-c2cccc3c4c([nH]c23)[C@@H]2C[C@H](N(C)C(=O)OCc3ccccc3)[C@H]([C@H](C)O)CN2CC4)c1 was read as hgDAF12 agonist -1.1, hcDAF-12 act -2.4, ssDAF-12 act -1.6 and DAX1 inh-2 -1.1.
`O=C(Nc1ccc(OC(F)(F)F)cc1)Nc1c(-c2ccc(F)cc2)nc2ncccn12` gave hgDAF12 agonist -4.1, hcDAF-12 act 0.1, ssDAF-12 act -1.0 and DAX1 inh-2 -0.4.
`C#CC1(O)C2C=C(OC)C(=O)C1C(c1ccccc1)C2C` (configuration not stated) gave hgDAF12 agonist 5.4, hcDAF-12 act -0.1, ssDAF-12 act -0.9 and DAX1 inh-2 0.6.
Screening COc1ccc(-c2oc3cc(OC(C)=O)cc(OC(C)=O)c3c(=O)c2OC)cc1 returned hgDAF12 agonist 0.7, DAX1 inh-1 3.4, hcDAF-12 act 1.1, ssDAF-12 act -1.0 and DAX1 inh-2 0.1.
For Cc1cccc(OCC(=O)Nc2ccc3c(c2)OCO3)c1C the results were hgDAF12 agonist 2.1, DAX1 inh-1 0.5, hcDAF-12 act -1.1, ssDAF-12 act -0.7 and DAX1 inh-2 0.5.
Screening CCn1ccc(C(=O)Nc2ncc(C)s2)n1 returned hgDAF12 agonist 7.7, DAX1 inh-1 1.2, hcDAF-12 act 2.9, ssDAF-12 act 0.2, DAX1 inh-2 8.9*, DAX1 conf 9.4* and SF1 AF2mut Luc 4.4*.
Screening O=C(NC1CCCC1)c1cc2cc(Br)ccc2o1 returned hgDAF12 agonist 10.2, DAX1 inh-1 2.5, hcDAF-12 act 1.6, ssDAF-12 act -0.6, DAX1 inh-2 7.0*, DAX1 conf 7.8* and SF1 AF2mut Luc 4.1*.
`COc1ccc(C=C(C#N)c2ccc(OC)cc2)cc1` gave hgDAF12 agonist 16.7*, DAX1 inh-1 4.0, hcDAF-12 act 2.7, ssDAF-12 act -0.1, DAX1 inh-2 6.7*, DAX1 conf 9.1* and SF1 AF2mut Luc 4.0*.
